A selection follows.
aSyn 5UTR act: Activators via SNCA 5'UTR binding, MLPCN | alpha-synuclein 5'UTR reporter, activators screen | activity score, % (tested at 7.5 µM), hits read low | 7.1% of 300,000 active | AID 1814, 2009; in the data active means activity score below about -60%
Numbers without * were called inactive.

SMILES | aSyn 5UTR act
COCCOC(=O)c1[nH]c2c(c1C)C(=O)CC(c1cccs1)C2 (stereo not drawn) | 64
C/C(=N\N=C(/N)c1nonc1N)c1ccc2c(c1)OCO2 | -110*
CC(=O)Nc1ccc2nc3ccccc3nc2c1 | -82*
Cc1ccc(NC(=O)c2ccc(CSc3nnc(-c4ccncc4)n3C)cc2)cc1 | -108*
CCC(=O)Nc1cccc(C(=O)/C=C/c2cc(Br)ccc2OC)c1 | -125*
COC(=O)c1ccc(-c2ccc(/C=N/N3C(=O)C4C5C=CC(C6CC56)C4C3=O)o2)cc1 (stereo not drawn) | -100*
CC(=O)Oc1cc(O)c2c(=O)c(OC(C)=O)c(-c3ccc(OC(C)=O)c(OC(C)=O)c3)oc2c1 | -116*
CCCOc1ccc(C(=O)NNC(=S)NC(=O)c2ccccc2)cc1 | 80
O=c1oc2cc(OCc3ccc(F)cc3F)ccc2cc1-c1ccccn1 | -101*
COc1ccc(N=Cc2sc(O)c3ccccc23)cc1 | -274*
Cc1ccc2nc(NC(=O)[C@H](C)N3C(=O)C4CC=CCC4C3=O)sc2c1 (stereo partly drawn) | 63
Cc1cccc(/C=C/c2nc3ccccc3c(=O)[nH]2)c1 | -94*
O=C(Nc1nc(-c2ccccc2)cs1)c1ccc(Br)o1 | -79*
C/C=C/c1ccc(OCC(=O)OCc2csc(Nc3ccc(C)cc3)n2)c(OC)c1 | -177*
Fc1cccc(NC(=S)NCCc2ccccc2)c1 | -71*
COc1ccc(NC(=S)Nc2ncccc2C)c(OC)c1 | -93*
CCn1ncc(Br)c1C(=O)Nc1ccc(C(C)C)cc1 | -79*
COc1ccc(NC(=O)c2cc(-c3ccccc3Cl)on2)cc1OC | -96*
CC1=C/C(=C\C=C(C#N)C#N)N(C)c2ccccc21 | -102*
Cc1cccc(C(=O)N=c2sccn2C)c1[N+](=O)[O-] | -133*
O=[N+]([O-])c1cc(/C=N\Nc2nc(-c3ccccc3)cs2)ccc1O | -67*
O=C(Nc1ccc(F)c(F)c1)NC1CCCCC1 | -86*
O=C(c1ccccc1)c1ccc2cc(O)ccc2c1 | -231*
CCC(C)(C)NC(=O)C(c1ccncc1)N(C(=O)c1sc(C)nc1C)c1ccc(C)cc1 (stereo not drawn) | -62*
COc1ccc(/C(C)=N/Nc2cccc(C(=O)O)c2)cc1OC | -113*
SMILES | aSyn 5UTR act
CC(=O)Nc1cccc(C(=O)/C=C/c2ccc(/C=C/C(=O)c3cccc(NC(C)=O)c3)cc2)c1 | -129*
CC(=O)Nc1ccc(Nc2ncnc3c2cnn3-c2ccccc2)cc1 | -110*
COc1ccc(/C=N/Nc2cc(N(C)C)nc(N(C)C)n2)cc1 | -65*
Cc1ccc(/C=N/NC(=O)c2ccccn2)o1 | -74*
Cn1c(NNC(=O)c2ccccc2F)cc(=O)n(C)c1=O | 46
COC(=O)c1sc(NC(=O)c2ccc(C)o2)nc1C | -203*
O=C(CSc1ccc2ccccc2c1Br)Nc1cccc(S(=O)(=O)NC2=NCCCCC2)c1 | 64
c1ccc(CN2CCC(Nc3nc(-c4cccs4)nc4ccccc34)CC2)cc1 | 62
O=C(CSc1nnc(-c2ccc(O)cc2)o1)Nc1ccc2c(c1)OCCO2 | -83*
COc1cccc(/C=N/n2c(=O)[nH]c3ccccc32)c1OC | -164*
Cc1cc(C)nc(N/N=C/c2sccc2C)n1 | -82*
Cc1nc(C)c(-c2csc(Nc3ccccn3)n2)s1 | -85*
CN(C)/C=C1\SC(=S)N(c2ccc(Br)cc2)C1=O | -100*
COc1ccc(NC(=O)c2cc3c([nH]c4ccccc43)c(C)n2)cc1 | -84*
O=C(COc1ccc(Cl)cc1Cl)c1ccc[nH]1 | -94*
O=C(Nc1ccc(Cl)cc1)C1=Cc2ccccc2OC1 | -150*
COc1ccc(-c2noc(-c3ccccc3Cl)n2)cc1OC | -180*
O=C(Nc1ccc(Cl)c(Cl)c1)OCc1cccnc1 | -73*
CN(C)c1ccc(C(CN)c2c[nH]c3ccccc23)cc1 (stereo not drawn) | -97*
C/C(=N\NC(=O)c1cccc(O)c1)c1ccc(NC(=O)Cc2ccccc2)cc1 | -85*
Cc1ccc(CSc2ccc(-c3cccs3)nn2)cc1 | -99*
O=C(NC(=S)Nc1cccc2cccnc12)c1cccs1 | -63*
CC1(C)COC(c2coc3ccccc3c2=O)OC1 | -97*
O=C(N/N=C/c1cccs1)c1cccc(NC(=O)c2ccc(Cl)cc2)c1 | 59
O=c1c2ccccc2nnn1COc1ccc(Cl)cc1Br | -154*
SMILES | aSyn 5UTR act
O=C(Nc1ccc(NC(=O)C2CC2)nc1)c1cccc(F)c1 | -161*
Fc1cccc(/C=N/NC(=S)Nc2ccccc2Cl)c1 | -231*
O=C(c1ccc(Br)cc1)c1cc([N+](=O)[O-])ccc1N1CCCCC1 | 92
CC(C)N1C(=O)CN(C2CCCCCC2)C(=O)C1c1ccccc1F (stereo not drawn) | -140*
CC1CCN(C(=O)c2cc(-c3ccccc3O)on2)CC1 | -82*
COc1cccc2sc3ccc(NCc4ccc5c(c4)OCO5)cc3c(=O)c12 | -63*
C=CCn1c(-c2ccccc2)c[nH]c1=S | -120*
Cc1cc(C(=O)COC(=O)c2cccn2C)c(C)n1Cc1ccco1 | 77
CCOc1ccc(CNC(=O)Nc2ccccc2)cc1 | -103*
CCN1CCN(c2ccc(NC(=O)c3ccc4c(c3)OCO4)cc2)CC1 | -123*
COc1ccccc1CCc1nnc(CCC(=O)N(C)Cc2cccc3cnccc23)o1 | -131*
O=C(Nc1nnc(CCN2CCOCC2)s1)c1ccccc1 | -67*
Cc1ccc([N+](=O)[O-])cc1N/C=C/C(=O)c1ccco1 | -138*
COC(=O)CSc1nc2cc(C)cc(C)c2cc1C#N | -180*
O=C(Nc1ccc(N2CCOCC2)nc1)c1ccccc1Cl | -102*
CCOC(=O)c1sc(=NC(=O)c2ccc(C)c(C)c2)n(C)c1C | -283*
Cc1[nH]c2ccccc2c1C(=O)COc1ccccc1 | -113*
COc1ccc2cc(C#N)c(SCC(=O)NNC(=O)Cc3ccccc3)nc2c1 | -78*
Cc1ccc(-c2nn(-c3ccccc3)cc2/C=N/NS(=O)(=O)c2ccccc2)cc1 | -76*
CCN(CC(=O)Nc1ccc2c(c1)OCCO2)C(=O)c1ccc(Cl)cc1Cl | -112*
COc1ccc(-c2cc3ccc(OCC(C)=O)cc3oc2=O)cc1OC | -125*
COc1cccc(/C=N/N=C(\N)c2nonc2N)c1O | -105*
Cc1cccc(NC(=O)Cn2c(/C=C/c3ccccc3)nc3ccccc32)c1 | -123*
COc1ccccc1Oc1nnnn1-c1ccc(C(N)=O)cc1 | -71*
C=CCc1cccc(C=Nc2cc(Br)ccc2O)c1O | -110*
SMILES | aSyn 5UTR act
COc1cc2ccccc2cc1C(=O)Nc1ccc(C)cc1 | -186*
COP(=O)(OC)C(Nc1ccc(C)cc1)c1ccc([N+](=O)[O-])cc1 (stereo not drawn) | -159*
N/C(=N\OC(=O)/C=C/c1ccccc1Cl)c1cccnc1 | -248*
CC(=O)c1ccc(NC(=S)NC(=O)/C=C/c2ccco2)cc1 | -101*
Cc1ccc(-c2nnc(NC(=O)c3ccc([N+](=O)[O-])o3)o2)c(C)c1 | -64*
O=C(NN=C1c2ccccc2-c2ccccc21)c1ccccn1 | -134*
O=[N+]([O-])c1ccc(O)c(/C=N/n2cnc3ccccc32)c1 | -67*
CCCCCN=C(N)N/N=C/c1c[nH]c2ccc(OC)cc12 | 108
COc1ccc2[nH]c(C(=O)Nc3ccc4c(c3)OCO4)cc2c1 | -134*
CCCCN1CCc2c([nH]c3ccc(C)cc23)C1=O | -171*
COc1ccc(-n2nc([N+](=O)[O-])c(=NCc3ccc4c(c3)OCO4)n2O)cc1 | -109*
O=S(=O)(/N=C(/NC(=S)Nc1ccccc1)c1ccccc1)c1ccc(Cl)cc1 | -99*
Nc1c(C(=O)Nc2cccc(Cl)c2Cl)sc2nc(-c3cccnc3)ccc12 | -62*
O=C(Nc1ccc(N2CCN(C(=O)c3cccs3)CC2)cc1)c1ccc([N+](=O)[O-])o1 | 106
Cc1ccc(NC(=O)N/C=C/c2ccccc2)cc1 | -92*
Cc1cc(N2CCOCC2)nc2ccc(NC(=O)CCC(=O)N3CCC(C)CC3)cc12 | -105*
Cc1[nH]n(C(N)=S)c(=O)c1N=Nc1ccc(Br)cc1 | -90*
CC1C(=O)NN=C1C(=O)N/N=C\C(Br)=C\c1ccccc1 (stereo not drawn) | -134*
O=C(Nc1ccc(N2CCN(C(=O)c3ccc(Cl)cc3)CC2)cc1)c1ccc([N+](=O)[O-])o1 | 120
